# Experimental data as given in PubChem BioAssay.
# Calls of active or inactive are those of the source. Unless noted, no rule for the calls is given here.
# Assays:
# [1] = anti-His antibody binders, primary screen, artefact control for SMM control protein annotation, biochemical, small-molecule microarray, 635 nm fluorescence (AID 1128); conditions: anti-His Alexa647 antibody binding, higher = more signal;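 also: score merges feature fluorescence with signal-to-noise for each printed compound spot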
# [2] = tested on: Human papillomavirus type 1a E7 protein (residues 1-88); experiment: HPV1a E7 small-molecule binders, primary screen, biochemical, small-molecule microarray, residues 1-88, 635 nm (AID 1129); conditions: small-molecule microarray binding, fluorescence 635 nm; higher = more signal
# [3] = target: Focal adhesion kinase 1 (Homo sapiens) (UniProt Q05397); experiment: small-molecule microarray binders of FAK, primary screen, biochemical, 635/667 nm fluorescence, BSA, DTT (AID 1130); conditions: PTK2 binding, 635 nm fluorescence, higher = more signal;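 also: composite of spot emission at 667 nm and signal to noise over triplicate slides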
# [4] = tested on: Fibrinogen (Alexa647-labelled); experiment: fibrinogen binders on compound microarrays, profiling panel, artefact control for SMM control-protein annotation, biochemical, small-molecule microarray, 635/667 nm fluorescence (AID 1131); conditions: fibrinogen-A647 binding fluorescence, higher = more signal;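 also: z-score merges 667 nm fluorescence with per-spot signal-to-noise over triplicate slides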
# [5] = target: Follistatin (Homo sapiens) (UniProt P19883); experiment: follistatin binders on small-molecule microarrays, primary screen, biochemical, small-molecule microarray, 635/667 nm fluorescence (AID 1132); conditions: FST binding, 635 nm fluorescence, higher = more signal
# [6] = target: Fibroblast growth factor 2 (Homo sapiens) (UniProt P09038); experiment: FGF2 binders on small-molecule microarrays, primary screen, biochemical, small-molecule microarray, 635/667 nm fluorescence (AID 1133); conditions: small-molecule microarray binding, FGF2, fluorescence 635/667; higher = more signal
# [7] = mitochondrial membrane potential change in A549 cells, profiling panel, cell-based, JC-1 fluorescence, basal, 24 h, 100 nL (AID 1138); conditions: higher = more signal;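 also: A549 lung adenocarcinoma cells under basal conditions with no added stimulus; test concentration not given here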
# Lefty1 = Lefty1 binders on small-molecule microarrays, primary screen, biochemical, small-molecule microarray, 635/667 nm fluorescence (AID 1139); conditions: small-molecule microarray binding, fluorescence 635/667; higher = more signal
# [8] = tested on: wheat germ agglutinin (Triticum aestivum), Alexa647-labelled; experiment: wheat germ agglutinin binders on compound microarrays, profiling panel, artefact control for SMM control-protein annotation, biochemical, small-molecule microarray, 635/667 nm fluorescence (AID 1140); conditions: WGA-A647 binding, 635 nm fluorescence, higher = more signal;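 also: score merges 667 nm feature emission with signal to noise over triplicate slides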
# [9] = target: Luciferin 4-monooxygenase (Photinus pyralis) (UniProt P08659); experiment: firefly luciferase enzyme inhibitors, primary screen, biochemical, luminescence, purified enzyme, 2006 set (AID 1141); conditions: SteadyGlo luminescence, 30 min, higher = more signal, called active from +8 up or from −8 down;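 also: cell-free assay with purified firefly luciferase at 100 ng per well in PBS; test concentration not given here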
# [10] = tested on: Wnt5a (protein binding on small-molecule microarray); experiment: Wnt5a binders on small-molecule microarray, primary screen, biophysical, 635/667 nm fluorescence (AID 1142); conditions: 635 nm fluorescence, higher = more signal;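 also: fluorescence read at 667 nm with signal to noise per printed feature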
# [11] = cell viability in Huh7 cells, primary screen, cytotoxicity control for HCV replication inhibitor project, CellTiter-Glo luminescence, basal, 48 h (AID 1143); conditions: Huh7 HCV replicon, higher = more signal, called active from +8 up or from −8 down;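 also: Huh7 hepatoma cells carrying a hepatitis C replication reporter with no stimulus; test concentration not given here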
# [12] = P. aeruginosa biofilm formation inhibitors, primary screen, PAO1 strain, BacTiter-Glo luminescence, LB-PBS (AID 1144); conditions: 12 h, higher = more signal
# [13] = CREB reporter modulators without forskolin, primary screen, cell-based, PC12, CRE-LacZ reporter, unstimulated (AID 1145); conditions: no forskolin, luminescence, 4.5 h, higher = more signal, called active from +8 up or from −8 down
# [14] = CREB reporter modulators under forskolin, primary screen, cell-based, PC12, CRE-LacZ reporter, forskolin-stimulated (AID 1146); conditions: luminescence, 4.5 h, higher = more signal, called active from +8 up or from −8 down;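 also: PC12 cells with 6xCRE LacZ reporter stimulated by forskolin 10 µM; beta-galactosidase reporter signal reflecting CREB driven transcription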
# [15] = target: Streptavidin (Streptomyces avidinii) (UniProt P22629); experiment: streptavidin binders on small-molecule microarray, primary screen, artefact control for SMM compound annotation, biophysical, 635/667 nm fluorescence (AID 1147); conditions: streptavidin binding, higher = more signal;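 also: signal reflects streptavidin binding to arrayed compounds as a control protein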
# [16] = small-molecule binders of probe aInhba, primary screen, biochemical, small-molecule microarray, 635/667 nm fluorescence (AID 1148); conditions: higher = more signal;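 also: score merges 667nm spot fluorescence with signal-to-noise for antibody binding to printed compounds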
# Torsin-1A (Homo sapiens) [17] = target: Torsin-1A (Homo sapiens) (UniProt O14656); experiment: torsin A binders from cell lysate, primary screen, small-molecule microarray, wild-type, 635/667 nm (AID 1149); conditions: COS7 hTOR1A-WT lysate, 635 nm fluorescence, higher = more signal
# Torsin-1A (Homo sapiens) [18] = target: Torsin-1A (Homo sapiens) (UniProt O14656); experiment: small-molecule binders of mutant TOR1A in lysate, primary screen, cell lysate, small-molecule microarray, COS7 lysate, 635/667 nm fluorescence (AID 1150); conditions: COS7 hTOR1A mutant lysate, 635 nm fluorescence, higher = more signal;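 also: score pools 667 nm emission and signal to noise measuring lysate protein binding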
# [19] = tested on: Sonic hedgehog protein (Shh); experiment: small-molecule binders of Shh protein, primary screen, biochemical, small-molecule microarray, 635/667 nm fluorescence (AID 1151); conditions: small-molecule microarray binding, 635 nm fluorescence; higher = more signal;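 also: Shh protein binding to compounds spotted on small-molecule microarray slides; score combines spot fluorescence intensity with signal-to-noise across triplicate slides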
# Follistatin (Homo sapiens), sequence (P19883 whole entry, looked up): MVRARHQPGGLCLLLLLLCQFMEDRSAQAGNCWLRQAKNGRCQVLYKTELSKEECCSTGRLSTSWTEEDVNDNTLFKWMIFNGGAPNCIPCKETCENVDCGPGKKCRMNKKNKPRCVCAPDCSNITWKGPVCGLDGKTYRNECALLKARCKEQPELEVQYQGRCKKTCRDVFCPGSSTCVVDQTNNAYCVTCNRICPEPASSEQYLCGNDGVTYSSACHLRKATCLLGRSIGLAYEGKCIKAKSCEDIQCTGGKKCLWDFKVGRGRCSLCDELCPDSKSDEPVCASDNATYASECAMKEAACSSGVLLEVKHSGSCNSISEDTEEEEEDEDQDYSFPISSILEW
# Focal adhesion kinase 1 (Homo sapiens), sequence (Q05397 whole entry, looked up): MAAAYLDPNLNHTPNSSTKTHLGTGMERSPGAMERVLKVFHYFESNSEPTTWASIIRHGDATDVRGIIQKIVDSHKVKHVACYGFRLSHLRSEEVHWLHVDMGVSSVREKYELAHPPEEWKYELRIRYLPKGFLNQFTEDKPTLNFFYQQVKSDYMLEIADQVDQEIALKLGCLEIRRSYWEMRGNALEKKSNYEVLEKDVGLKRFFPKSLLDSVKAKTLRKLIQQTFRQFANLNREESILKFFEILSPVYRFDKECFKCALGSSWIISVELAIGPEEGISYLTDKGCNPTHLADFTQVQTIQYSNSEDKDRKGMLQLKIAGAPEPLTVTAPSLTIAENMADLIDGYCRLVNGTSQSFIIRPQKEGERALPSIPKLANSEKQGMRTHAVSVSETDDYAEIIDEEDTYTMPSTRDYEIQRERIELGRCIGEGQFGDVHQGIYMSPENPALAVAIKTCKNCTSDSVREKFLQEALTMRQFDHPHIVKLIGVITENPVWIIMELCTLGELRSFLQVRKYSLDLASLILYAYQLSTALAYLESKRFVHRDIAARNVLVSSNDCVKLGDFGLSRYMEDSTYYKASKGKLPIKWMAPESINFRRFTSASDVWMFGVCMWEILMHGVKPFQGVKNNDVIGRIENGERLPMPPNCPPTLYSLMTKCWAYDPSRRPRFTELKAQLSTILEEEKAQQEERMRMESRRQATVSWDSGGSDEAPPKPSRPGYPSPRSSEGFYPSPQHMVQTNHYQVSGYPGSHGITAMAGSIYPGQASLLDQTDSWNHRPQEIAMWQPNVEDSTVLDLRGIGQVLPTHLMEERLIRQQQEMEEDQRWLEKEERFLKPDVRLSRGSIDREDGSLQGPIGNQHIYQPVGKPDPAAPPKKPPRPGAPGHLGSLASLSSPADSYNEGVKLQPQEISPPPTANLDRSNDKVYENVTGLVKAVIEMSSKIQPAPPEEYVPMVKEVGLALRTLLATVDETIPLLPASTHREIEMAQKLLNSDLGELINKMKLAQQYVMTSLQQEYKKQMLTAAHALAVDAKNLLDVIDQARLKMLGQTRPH
# Streptavidin (Streptomyces avidinii), sequence (P22629 whole entry, looked up): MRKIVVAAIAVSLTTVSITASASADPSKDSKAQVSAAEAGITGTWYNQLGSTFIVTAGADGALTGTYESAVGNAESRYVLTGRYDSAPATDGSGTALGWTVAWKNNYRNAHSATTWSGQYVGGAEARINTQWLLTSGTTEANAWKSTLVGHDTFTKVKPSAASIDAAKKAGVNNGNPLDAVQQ
# Luciferin 4-monooxygenase (Photinus pyralis), sequence (P08659 whole entry, looked up): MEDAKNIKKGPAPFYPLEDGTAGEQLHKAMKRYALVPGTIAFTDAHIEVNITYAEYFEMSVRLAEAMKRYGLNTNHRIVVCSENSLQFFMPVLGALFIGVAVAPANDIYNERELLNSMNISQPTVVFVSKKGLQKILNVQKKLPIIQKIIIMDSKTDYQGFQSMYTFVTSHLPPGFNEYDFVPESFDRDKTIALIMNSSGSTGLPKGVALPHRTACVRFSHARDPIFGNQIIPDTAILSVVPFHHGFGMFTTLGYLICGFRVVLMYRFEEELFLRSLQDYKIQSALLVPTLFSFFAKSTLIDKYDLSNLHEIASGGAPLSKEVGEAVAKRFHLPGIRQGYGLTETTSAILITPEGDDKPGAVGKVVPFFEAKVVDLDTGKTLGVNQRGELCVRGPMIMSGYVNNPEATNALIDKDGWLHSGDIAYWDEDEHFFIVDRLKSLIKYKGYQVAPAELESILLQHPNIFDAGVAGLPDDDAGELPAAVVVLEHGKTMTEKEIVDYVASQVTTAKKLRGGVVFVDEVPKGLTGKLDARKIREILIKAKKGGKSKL
# Torsin-1A (Homo sapiens), sequence (O14656 whole entry, looked up): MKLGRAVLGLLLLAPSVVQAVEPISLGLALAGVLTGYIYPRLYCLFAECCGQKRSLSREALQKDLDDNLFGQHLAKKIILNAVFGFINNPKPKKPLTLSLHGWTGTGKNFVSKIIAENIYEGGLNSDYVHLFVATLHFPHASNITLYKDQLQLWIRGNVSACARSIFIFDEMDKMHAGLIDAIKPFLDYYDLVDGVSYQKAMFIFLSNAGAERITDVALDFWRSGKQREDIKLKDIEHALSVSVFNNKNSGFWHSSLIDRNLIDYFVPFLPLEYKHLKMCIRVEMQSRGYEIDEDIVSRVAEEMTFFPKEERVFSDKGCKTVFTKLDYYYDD
# Fibroblast growth factor 2 (Homo sapiens), sequence (P09038 whole entry, looked up): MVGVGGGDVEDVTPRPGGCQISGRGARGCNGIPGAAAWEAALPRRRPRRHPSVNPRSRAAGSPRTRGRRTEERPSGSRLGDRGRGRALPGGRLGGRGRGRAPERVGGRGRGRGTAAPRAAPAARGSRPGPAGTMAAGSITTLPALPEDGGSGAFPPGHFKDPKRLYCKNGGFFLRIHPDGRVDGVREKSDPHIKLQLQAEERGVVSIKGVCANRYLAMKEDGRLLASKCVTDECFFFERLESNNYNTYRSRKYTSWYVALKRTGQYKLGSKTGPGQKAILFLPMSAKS
SMILES,composite z-score [1],composite z-score [2],composite z-score [3],composite z-score [4],composite z-score [5],composite z-score [6],z-score [7],composite z-score (Lefty1),composite z-score [8],z-score [9],composite z-score [10],z-score [11],z-score [12],z-score [13],z-score [14],composite z-score [15],composite z-score [16],composite z-score (Torsin-1A (Homo sapiens) [17]),composite z-score (Torsin-1A (Homo sapiens) [18]),composite z-score [19]
C=CC[C@@]1(C(=O)N2CCCCC2)N=C(c2ccc(OCCCO)cc2)O[C@@H]1c1ccccc1CN=[N+]=[N-],2.75,1.27,0.398,1.02,1.37,0.288,-0.0114,0.484,0.768,-1.37 (inactive),0.381,-4.96 (inactive),-0.703 (inactive),3.77 (inactive),0.51 (inactive),1.77,0.233,0.342,0.711,0.466
COC(=O)[C@H](Cc1ccccc1)N[C@H](/C=C/C1CC1)[C@@H](O)Cc1ccccc1,-0.174,-0.688,-0.295,-1.05,0.395,0.123,-0.0444,-0.0264,0.0999,0.723 (inactive),-0.711,-1.78 (inactive),-0.555 (inactive),2.59 (inactive),-1.23 (inactive),-0.841,-0.322,-0.795,-0.533,-0.345
O=C1OCCC=C[C@H]2OC34C=CCN(CCN5CCOCC5)C(=O)[C@H]3N(CCCCCO)C(=O)[C@@H]4C12 (stereo not given in full),-0.166,0.56,0.398,0.709,-0.211,-0.363,0.791,-0.301,0.615,-0.956 (inactive),-0.135,0.201 (inactive),-0.199 (inactive),1.14 (inactive),0.25 (inactive),1.38,-0.253,1.14,1.52,0.139
COCCOC(=O)N1C(=O)[C@@]2(c3ccccc31)[C@H](C(N)=O)[C@H]1C(=O)O[C@H](c3ccccc3)[C@H](c3ccccc3)N1[C@@H]2c1ccc(O)cc1,0.142,1.04,0.386,-0.649,0.412,-0.488,0.381,0.429,0.839,-1.65 (inactive),0.169,-2.51 (inactive),-0.166 (inactive),-0.375 (inactive),0.06 (inactive),-0.432,-0.204,0.603,0.779,0.105
[N-]=[N+]=Nc1ccccc1C[C@@]1(C(=O)N2CCCCC2)N=C(c2ccc(OCCCO)cc2)O[C@@H]1c1ccccc1N=[N+]=[N-],2.17,1.19,0.362,0.98,1.29,0.592,-1.21,-0.271,1.3,-2.39 (inactive),0.648,-5.13 (inactive),0.989 (inactive),0.801 (inactive),-0.929 (inactive),1.33,0.404,0.46,0.585,0.248
COc1ccc([Si](C)(C)[C@@H]2[C@@H](CCn3cc(CCO)nn3)O[C@]3(C(=O)N(Cc4cccc(N5C(=O)c6cccc7cccc5c67)c4)c4ccccc43)[C@H]2C)cc1,1.18,1.16,0.321,0.556,1.16,0.672,-1.1,1.23,0.509,0.178 (inactive),0.206,-7.96 (inactive),0.000859 (inactive),2.93 (inactive),-1.45 (inactive),0.942,-0.0589,0.119,0.141,2.08
NC(=O)[C@@]1(Cc2ccccc2)N=C(c2ccc(OCCCO)cc2)O[C@H]1c1ccccc1,3.01,0.614,0.0867,0.648,0.62,0.686,0.184,-0.846,1.3,-1 (inactive),0.677,-1.51 (inactive),-0.657 (inactive),1.37 (inactive),-0.382 (inactive),0.924,0.196,1.07,0.601,-0.558
O=C(O)[C@H](Cc1ccccc1)n1cc(-c2ccccc2)nn1,0.347,0.6,0.218,0.368,0.571,0.607,-0.469,0.206,0.651,0.899 (inactive),0.469,0.594 (inactive),0.192 (inactive),1.56 (inactive),0.219 (inactive),0.572,-0.0494,0.0641,0.804,0.172
Cc1ccc([C@H]2C(C(=O)O)=CCN2S(=O)(=O)c2ccc(C)cc2)cc1,0.388,0.64,1.36,-0.169,0.585,-0.6,-0.575,0.0829,0.572,0.838 (inactive),-0.171,-0.849 (inactive),0.668 (inactive),-0.48 (inactive),-0.119 (inactive),0.468,0.0108,0.593,0.435,0.0688
CC(C)[Si](C#CCCCC#N)(O[C@H](c1ccccc1)c1cn(Cc2cccc(Cl)c2)nn1)C(C)C,0.822,0.953,-0.213,0.902,1.13,0.955,5.27,0.764,0.276,-0.513 (inactive),0.182,-2.2 (inactive),-0.603 (inactive),-0.215 (inactive),-0.859 (inactive),-0.0708,0.0614,1.42,0.392,1.21
